Only some compounds are listed: those with a hit (about 3.6% of all), similar ones and a draw of the others.
Pf apPOL block: Pf-apPOL DNA polymerase inhibition. Recombinant Pf-apPOL, molecular beacon fluorescence, 1.5 h. inhibition, % at 10 µM. actives 0.25% (n = 210,000)
mHTT-CaM PPI inh: inhibitors of human mutant huntingtin-calmodulin interaction; AID 1671202; inhibition, % at 15 µM; actives 3.6% (n = 190,000); AlphaScreen His-mHTT/GST-CaM binding, luminescence; P42858;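 note: 0% = both proteins with DMSO and 100% = one protein alone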
Numbers without * were called inactive; · = no result given; ! = not active in a repeat. Cut-off read from the data, not from the text of the source: active = inhibition above about 50%; inactive = the rest.

SMILES	Pf apPOL block	mHTT-CaM PPI inh
Cc1ccc(C2=NN(C(=O)CCC(=O)O)C(c3cc4cccc(C)c4nc3Cl)C2)cc1 (configuration not stated)	0.8	5.0
O=C1c2ccccc2C(=O)c2c1oc1c3c(ccc21)OCN(Cc1cccnc1)C3	11.7	94.0*!
O=c1c2ccccc2nc2c3ccccc3c(NCc3ccccn3)nn12	0.3	81.0*
COc1ccc(CC(C)(O)CNC(=O)c2ccc(Br)o2)cc1 (configuration not stated)	-5.8	-11.7
O=C(NC(c1cccs1)c1ccc2cccnc2c1O)C1CCCCC1 (configuration not stated)	-14.3	97.0*
CCn1ccc(C(=O)N2CCCC2c2nc(-c3cccc(C(F)(F)F)c3)no2)n1 (configuration not stated)	6.8	88.3*
COc1ccc(C2/C=C\CN(C(=O)Nc3ccc(C(F)(F)F)cc3)CC(=O)N2Cc2ccc(F)cc2)cc1 (configuration not stated)	-5.4	58.6*
O=C(/C=C/c1ccco1)c1cccs1	11.2	79.2*
COc1cccc(C(=O)N2CCCN(Cc3noc(-c4ccccc4)n3)CC2)c1	2.1	-1.9
O=C1/C(=C\c2ccc(O)cc2)C(N2CCOCC2)=NN1c1ccc([N+](=O)[O-])cc1	4.2	84.0*
Cc1ccc(N2CC34C=CC(O3)C(C(=O)O)C4C2=O)cc1 (configuration not stated)	-1.2	-19.8
COc1cc(C2Oc3nc(SC)nnc3-c3ccccc3N2C(C)=O)cc(OC)c1OC (configuration not stated)	-11.5	14.0
CCCCNC(=O)CCC1N=C2c3ccccc3N=C(SCc3ccc([N+](=O)[O-])cc3)N2C1=O (configuration not stated)	-1.7	3.0
COc1ccc(CCNC(=O)C2CCC(=O)N2Cc2ccccc2Cl)cc1OC (configuration not stated)	-16.4	-2.0
CC(=O)N1CCCC(COc2ccc(C(=O)N3CCCC3)cc2)C1 (configuration not stated)	13.1	1.3
COc1ccc(C(=O)N2CC(=O)Nc3ccc(C)cc3C2c2ccc(F)cc2)cc1OC (configuration not stated)	-6.8	25.0
N#CSC(C#N)Cc1ccccc1 (configuration not stated)	-7.4	42.5
CCn1c2ccccc2c2cc(C3C(C#N)=C(N)Oc4n[nH]c(COC)c43)ccc21 (configuration not stated)	-7.7	65.0*
CC1=C(C(=O)Nc2cccc(C(F)(F)F)c2)C(c2ccncc2)C2=C(CCCC2=O)N1 (configuration not stated)	-1.0	-1.0
CCN1C(=O)c2cccc3c(NC(=O)c4ccno4)ccc1c23	6.9	10.2
O=c1[nH][nH]c2ccccc2c1=O	17.0	·
Cc1ccccc1C(=O)N1CCCN(C2CCN(Cc3ccc(F)cc3)C2=O)CC1 (configuration not stated)	0.2	56.7*
COC(=O)c1ccc(Oc2coc3c4c(ccc3c2=O)OCN(Cc2ccccn2)C4)cc1	-36.5	100.2*
O=C1CCCC2=C1C(c1cccs1)c1c(nc(SCc3ccccc3F)[nH]c1=O)N2 (configuration not stated)	-4.9	41.0
CCC(C)NS(=O)(=O)c1ccc2[nH]c3c(c2c1)CCCC3 (configuration not stated)	-2.1	27.4
SMILES	Pf apPOL block	mHTT-CaM PPI inh
CCc1ccc(C(C)NC(=O)c2cc(C)oc2C)cc1 (configuration not stated)	-3.7	5.7
COc1ccccc1CNS(=O)(=O)c1ccc2[nH]c(=O)sc2c1	-0.9	-1.0
COC(=O)c1sccc1NC(=O)N1CCCC1c1ccc(OC)cc1 (configuration not stated)	0.3	-6.2
Clc1nc(NCc2ccco2)nc(NC2CCCCC2)n1	·	-3.7
N#Cc1c(C(F)(F)F)cc(-c2ccccc2)nc1SCC(N)=O	65.3*	-1.0
COc1cc(/C=C2\Sc3ccccc3C2=O)cc(Br)c1O	-2.1	59.0*
CN(CCCNC(=O)c1cc(-c2cccnc2)nc2ccccc12)C1CCCCC1	-12.3	-16.0
CC1=NN(c2ccccc2)C(=O)/C1=C/c1ccc(-c2cccc([N+](=O)[O-])c2)o1	-9.4	5.0
O=S(=O)(c1ccc2nncn2c1)N(Cc1ccccc1Cl)c1ccccc1	-4.9	20.6
O=C(Nc1ccccc1Cl)c1cnc(-c2ccc(F)cc2)nc1-c1ccncc1	2.0	-1.7
COCCCNC(=O)C1(C)CCC(=O)N1CCc1ccc(SC)cc1 (configuration not stated)	-6.3	4.1
COc1nc(Nc2ccc(C(C)C)cc2)nc(OC)n1	-1.7	3.0
O=S(=O)(NCCc1c[nH]c2ccccc12)c1cccc2nsnc12	-3.5	·
O=C(Nc1cc(C(F)(F)F)ccc1Cl)c1ccc(S(=O)(=O)N2CCCCC2)cc1	0.3	-28.9
Cc1csc(NC(=O)c2ccc(Br)o2)n1	-10.4	1.8
Cc1cc(C)c(O)c(N=Cc2cc(Cl)cc([N+](=O)[O-])c2O)c1	-0.2	32.0
COc1ccc(Nc2cc(C)c3cc(C)ccc3n2)cc1	-1.2	56.5*
CCC(=O)NC(c1ccccc1Cl)c1cc(Cl)c2cccnc2c1O (configuration not stated)	6.5	100.0*
CCc1nnc2ccc(N3CCN(S(=O)(=O)c4ccc(OC)c(F)c4)CC3)nn12	1.0	5.1
COc1ccc(S(=O)(=O)Nc2ccc(S(=O)(=O)Nc3cc(C)ccc3C)cc2)cc1OC	4.8	3.2
CCOc1ccc(NC(=O)N2CCCC2c2nc(-c3ccccc3OC)no2)cc1 (configuration not stated)	-1.5	15.9
COCCN1C(=O)c2ccccc2C(C(=O)Nc2cc(C)ccn2)C1c1cn(C)c2ccccc12 (configuration not stated)	-3.0	54.0*
COc1ccc(-c2ccc(CN3C(CC(C)C)C(=O)N(Cc4cn(Cc5ccco5)nn4)CCS3(=O)=O)cc2)cc1OC (configuration not stated)	-2.5	29.9
COc1ccc(C2=N/C(=C\c3cccc(OC)c3OC)C(=O)O2)c(Br)c1	-1.2	5.0
CCSc1nnc(NC(=O)C2CCCN(c3ccc(-n4nc(C)cc4C)nn3)C2)s1 (configuration not stated)	-6.7	-11.8
SMILES	Pf apPOL block	mHTT-CaM PPI inh
O=C1Nc2ccccc2/C1=C\c1c(Cl)cccc1Cl	1.5	49.0
COc1ccc(CNC(=O)CN2CCN(C(=O)Nc3ccc(F)cc3)CC2=O)cc1	-5.1	-7.5
CC(C)C(C(=O)O)n1c(O)c(C=C2C=Nc3ccccc32)sc1=S (configuration not stated)	-12.3	30.9
CCCn1cc2c3c(cccc31)CN(C(=O)NCc1ccc(OC)cc1)CC2	-2.5	18.4
Cc1cc(C)c(S(=O)(=O)n2cnc3ccccc32)c(C)c1	-2.1	-4.0
Oc1cccc2ccc(/C=C/c3cc4c(cc3Cl)OCO4)nc12	-7.1	56.0*
COc1ccc(S(=O)(=O)NCc2ccco2)cc1OC	-2.8	-9.2
COc1cc(NS(=O)(=O)c2ccc(NC(=O)c3cc(Cl)ccc3OC)cc2)nc(OC)n1	-42.0	21.3
Cc1ccc(N2CC(C(=O)Nc3ccccc3F)CC2=O)cc1C (configuration not stated)	-9.3	1.0
O=C1N/C(=C\c2ccc(N3CCCC3)cc2)C(=O)N1Cc1ccccc1Cl	87.7*	13.0
CCC(C)Nc1nc(C)nc2c1c(C)nn2-c1ccccc1 (configuration not stated)	1.5	99.3*
Cc1ccc(NS(=O)(=O)c2ccc3c4c(cccc24)C(=O)N3)c(C)c1	-0.9	-27.1
O=C1CN(C(=O)c2ccc(F)cc2)C(c2ccc(F)cc2)c2cc(Br)ccc2N1 (configuration not stated)	-2.7	35.0

Screening data (PubChem BioAssay)
